The results in this text go back to PubChem BioAssay (NCI).

Each structure is given as a SMILES string. Compounds without any hit were thinned out: in the full panel of roughly 83,000, 20% have a hit.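 Single-dose data. Exposure time 48 hours. Values below 10 considered active.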 Unmarked numbers belong to inactive results. Calls of active or inactive are those of the source.

What all share (test): NCI-60 one-dose screen, 48 h (100 = growth as untreated, 0 = no growth, -100 = all killed)
One experiment concerns NCI-H226 lung. The settings on record: 10 µM.
The next experiment has as its system HOP-62 NSCLC. Conditions: 10 µM.
Another experiment deals with NCI-H460 lung. Conditions: 10 µM.
A further experiment has as its system A549/ATCC NSCLC. The settings on record: 10 µM.
For the next experiment, the system named is DU-145 prostate. The settings on record: 10 µM.
The test system of another experiment is SF-268 CNS. The settings on record: 10 µM.
In a further experiment the test system is SF-295 CNS. The settings on record: 10 µM.
A further experiment concerns SF-539 CNS. The settings on record: 10 µM.
Another experiment relates to UACC-257 melanoma. The settings on record: 10 µM.
The test system of the next experiment is M14 melanoma. The settings on record: 10 µM.
The test system of another experiment is HCT-15 colon. Conditions: 10 µM.
A further experiment concerns HT29 colon. The settings on record: 10 µM.
For another experiment, the system named is SNB-75 CNS. The settings on record: 10 µM.
The test system of another experiment is SNB-19 CNS. The settings on record: 10 µM.
Another experiment concerns U251 CNS. The settings on record: 10 µM.
In a further experiment the test system is SK-MEL-5 melanoma. The settings on record: 10 µM.
The next experiment deals with UACC-62 melanoma. The settings on record: 10 µM.
For another experiment, the system named is SK-MEL-28 melanoma. Conditions: 10 µM.
The test system of another experiment is SK-MEL-2 melanoma. Conditions: 10 µM.
The next experiment concerns HL-60(TB) leukemia. Conditions: 10 µM unless noted.

On to `O=C(/C=C/c1ccccc1)c1nc2ccccc2n1Cc1ccc(Br)cc1`, for which the growth was -71% (active) in the experiment with NCI-H226 lung; -68% (active) in the experiment on HOP-62 NSCLC; -47% (active) in the experiment with NCI-H460 lung; -3% (active) in the experiment on A549/ATCC NSCLC; -48.3% (active) in the experiment on DU-145 prostate; 3.91% (active) in the experiment on SF-268 CNS. Moreover, the growth with SF-295 CNS is -71.9% (active); in the experiment with SF-539 CNS, -93.4% (active); with UACC-257 melanoma, -51.1% (active); in the experiment with M14 melanoma it was -51.8% (active); in the experiment with HCT-15 colon, -70.3% (active); in the experiment with HT29 colon, -60.3% (active). Further, the growth is 16.2% with SNB-75 CNS; -90.1% (active) in the experiment on SNB-19 CNS; -92.9% (active) in the experiment on U251 CNS; -57% (active) in the experiment on SK-MEL-5 melanoma; -94.2% (active) with UACC-62 melanoma; -73.3% (active) in the experiment on SK-MEL-28 melanoma. Also, the growth in the experiment with SK-MEL-2 melanoma is -51.1% (active); with HL-60(TB) leukemia it was -14.4% (active).

Regarding `O=C(NC([Se])=NC1CCCCC1)c1ccc2c(c1)OCO2`, the growth is 85.6% in the experiment on NCI-H226 lung; 23.3% with HOP-62 NSCLC; 10.6% in the experiment with NCI-H460 lung; 26.8% in the experiment with A549/ATCC NSCLC; 49% with DU-145 prostate; 122% in the experiment on SF-268 CNS. Besides, the growth in the experiment with SF-295 CNS was 6.53% (active); in the experiment with SF-539 CNS, 56.9%; in the experiment on UACC-257 melanoma it was 50.5%; with M14 melanoma it was 60.2%; in the experiment with HCT-15 colon, 47.3%; in the experiment on HT29 colon, 55.6%. In addition, the growth is 10.6% with SNB-75 CNS; 33.3% in the experiment on SNB-19 CNS; 27.6% in the experiment with U251 CNS; 79.3% in the experiment with SK-MEL-5 melanoma; 76.3% in the experiment on UACC-62 melanoma; 51.6% in the experiment on SK-MEL-28 melanoma. Further, the results for the growth with SK-MEL-2 melanoma and in the experiment on HL-60(TB) leukemia were 99.6% and 65.7%, respectively.

As for `O=C(NCCCCC(c1ccc(F)cc1)c1ccc(F)cc1)Nc1ccc([N+](=O)[O-])c(C(F)(F)F)c1`, the growth was 0.603% (active) in the experiment on NCI-H226 lung; -29% (active) with HOP-62 NSCLC; 7.56% (active) with NCI-H460 lung; 6% (active) in the experiment on A549/ATCC NSCLC; 20.9% in the experiment with DU-145 prostate; 18.5% with SF-268 CNS. The growth was -4.61% (active) with SF-295 CNS; -28.2% (active) in the experiment with SF-539 CNS; -15.7% (active) in the experiment with UACC-257 melanoma; -23.1% (active) in the experiment on M14 melanoma; 0.604% (active) in the experiment with HCT-15 colon; -11% (active) in the experiment with HT29 colon. Besides, the growth is -9.8% (active) with SNB-75 CNS; 17.1% in the experiment on SNB-19 CNS; 2.48% (active) with U251 CNS; -100% (active) in the experiment on SK-MEL-5 melanoma; -14.9% (active) in the experiment with UACC-62 melanoma; 16.5% in the experiment on SK-MEL-28 melanoma. Further, the growth with SK-MEL-2 melanoma was -71% (active).
